Reference: PubChem BioAssay (EPA / NIEHS)
Results filed as inconclusive are left out. Some structures have more than one record in an assay (separate samples or runs), and their calls can disagree. Active and inactive are the calls of the source. The calls were made as follows: active = hit-call score of the fitted dose curve at least 0.9, where 1 is the maximum; inconclusive = response in the unintended direction; inactive = score below 0.9.

test: CCTE_Shafer_MEA_dev_LDH: CCTE's Lactate Dehydrogenase Assay for Cytotoxicity in the Neural Network Formation Assay, Shafer Lab (AID 2284068);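 also: exposure for twelve days from plating with re-dosing on DIV 5 and 9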
Protocol: CCTE_Shafer_MEA_dev assay is conducted using Axion Biosystems 48 well microelectrode array (MEA) plates and Maestro recording system. Each well of the MEA plate contains a grid of 16 microelectrodes embedded in the culture surface. Electrically active cells, such as neurons, can be cultured over the electrodes, and electrical activity in these cells can be recorded extracellularly. The spontaneous firing of neurons is captured from each electrode on a microsecond timescale providing both temporally and spatially precise data. […] The CCTE_Shafer_MEA_dev assay uses primary cultures of rat cortical neurons. Recordings are made on days post-plating 5, 7, 9 and 12. As these cultures mature over time, neural networks develop functional activity and form cohesive networks in which electrical activity can be highly coordinated. CCTE_Shafer_MEA_dev_LDH is 1 of 19 assay components of the CCTE_Shafer_MEA_dev assay. It measures the lactate dehydrogenase enzyme activity using spectrophotometry.Data from the assay component CCTE_Shafer_MEA_dev_LDH was analyzed into 1 assay endpoint. This assay endpoint, CCTE_Shafer_MEA_dev_LDH, was analyzed in the positive analysis fitting direction relative to DMSO as the negative control and baseline of activity. Using a type of viability reporter, loss-of-signal activity can be used to understand cell viability.
On the day prior to culture, each well was coated thoroughly with 150 uL of 0.05% polyethyleneimine (PEI, Sigma Cat P3143) in 50 mM HEPES (Sigma Cat H7523) at a pH of 8. The plate was incubated at 37C for one hour. PEI was rinsed out with 500 uL of sterile water three times. Plates were stored at 4C until the day of culture. This culture was plated at a seeding density of 1.5 x 10^5 cells/well on a 48-well MEA plate, prepared as described above. Cells were administered via a 25 uL media/laminin ([…]; Sigma Cat L2020-1MG) drop directly onto the microelectrode array, as adding the cells with the laminin results in better attachment than pre-coating with laminin. After 2 hours, an additional 475 uL of cortical media was added and the cells returned to the incubator. Exposure starts at day 0 of plating and is continued over twelve days of network development until the experiment is terminated. Cells are fed with fresh medium on DIV 5 and 9, following the recordings on those days. The entire volume of media in the well is exchanged and any vehicle or compound treatment is renewed. Complete details are found in OP-NHEERL/ISTD/SBB/TJS/2015-03-r0 (available on request, email shafer.tim@epa.gov). Measurement of the electrical activity is non-invasive, and recordings can be made from the same plate over multiple different days of the culture. In cortical neurons, this allows for the measurement of extracellular action potentials over the period during which networks form in the MEA plate.

Row | Compound | AC50 | outcome
1 | C=CC(=O)OCCC(F)(F)C(F)(F)C(F)(F)C(F)(F)F | 15 µM (active) | 
2 | OC(O)C(F)(F)C(F)(F)F |  | inactive
3 | OCC(F)(F)C(F)(F)C(F)(F)CO |  | inactive
4 | CCN(CCO)S(=O)(=O)C(F)(F)C(F)(F)C(F)(F)C(F)(F)C(F)(F)C(F)(F)C(F)(F)C(F)(F)F | 10.1 µM (active) | inactive
5 | NC(=O)C(F)(F)C(F)(F)C(F)(F)F |  | inactive
6 | CNS(=O)(=O)C(F)(F)C(F)(F)C(F)(F)C(F)(F)C(F)(F)C(F)(F)C(F)(F)C(F)(F)F |  | inactive
7 | NC(=O)C(F)(F)C(F)(F)C(F)(F)C(F)F |  | inactive
8 | FC(F)(F)C(F)(F)C(F)(F)C(F)(F)C(F)(F)C(F)(F)C(F)(F)CCI |  | inactive
9 | NC(=O)C(F)(F)C(F)(F)C(F)(F)C(F)(F)C(N)=O |  | inactive
10 | OCCCCC(F)(F)C(F)(F)C(F)(F)C(F)(F)F |  | inactive
11 | O=S(=O)(O)CCC(F)(F)C(F)(F)C(F)(F)C(F)(F)F |  | inactive
12 | NC(O)(C(F)(F)F)C(F)(F)F |  | inactive
13 | C=CC(=O)OCC(F)(F)C(F)(F)C(F)(F)COC(=O)C=C | 5.84 µM (active) | 
14 | O=C(O)C(F)(F)C(F)(F)C(F)(F)OC(F)(F)F |  | inactive
15 | OCC(F)(F)C(F)(F)C(F)(F)C(F)(F)C(F)(F)C(F)(F)CO |  | inactive
16 | OCC(F)(F)C(F)(F)C(F)(F)C(F)(F)C(F)(F)C(F)(F)C(F)(F)C(F)(F)CO | 23.3 µM (active) | 
17 | CO[Si](C)(CCC(F)(F)C(F)(F)C(F)(F)C(F)(F)C(F)(F)C(F)(F)F)OC |  | inactive
